Values joined by “and” are separate entries in the source; they are usually repeats but may differ in a detail not shown here. Equal values may be shown once. Active and inactive are the calls of the source. Unless noted, calls come from the whole dose curve; as a rule, active = well fitted curve in the direction sought with a large enough effect in the repeat runs; inconclusive = weak or mixed curves; inactive = no such curve, though single readings can be large; an effect the other way counts as inactive or inconclusive.

Experimental findings from PubChem BioAssay (Tox21) are described below.

Experiment [1] in a line: qHTS assay to identify small molecule antagonists of the glucocorticoid receptor (GR) signaling pathway - cell viability counter screen (AID 720693). Note: nearly all actives have a fitted effect of over 55% in size.
The nature of experiment [2]: qHTS assay for identifying genotoxic compounds that show differential cytotoxicity against isogenic chicken DT40 cell lines with known DNA damage response pathways - wild type cell line (AID 743012). Note: nearly all actives have a fitted effect of over 60% in size. Note: potency is the fitted concentration of half-maximal effect. The procedure, abridged: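 Endpoint: CellTiter-Glo luminescence, 30 min RT. Cells: wild type DT40, 300/well. Exposure: compounds in DMSO, 40 h, 37 C/5% CO2, after ~0.5 h pre-incubation.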

A short description of experiment [3]: qHTS assay for identifying genotoxic compounds that show differential cytotoxicity against isogenic chicken DT40 cell lines with known DNA damage response pathways - Rev3 mutant cell line (AID 743014; note: nearly all actives have a fitted effect of over 55% in size; note: potency is the fitted concentration of half-maximal effect). (In general: Quantitative high-throughput screening tests each substance at several concentrations.)
The nature of experiment [4]: qHTS assay for identifying genotoxic compounds that show differential cytotoxicity against isogenic chicken DT40 cell lines with known DNA damage response pathways - Rad54/Ku70 mutant cell line (AID 743015). Note: nearly all actives have a fitted effect of over 60% in size. Note: potency is the fitted concentration of half-maximal effect.
A short description of experiment [5]: qHTS assay to identify small molecule antagonists of the androgen receptor (AR) signaling pathway - cell viability counter screen (AID 743033; note: nearly all actives have a fitted effect of over 45% in size; note: potency is the fitted concentration of half-maximal effect).
The nature of experiment [6]: qHTS assay to identify small molecule antagonists of the androgen receptor (AR) signaling pathway using the MDA cell line - cell viability counter screen (AID 743041; note: nearly all actives have a fitted effect of over 45% in size; note: potency is the fitted concentration of half-maximal effect). The essentials:
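qHTS viability read-out; MDA-kb2 AR-luc; R1881-stimulated; 16 h exposure at 37C, 0% CO2; CellTiter-Fluor, 30 min; fluorescence intensity.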

Experiment [7] is described as follows: qHTS assay to identify small molecule antagonists of the thyroid receptor (TR) signaling pathway - cell viability counter screen (AID 743064). Note: nearly all actives have a fitted effect of over 50% in size. Note: potency is the fitted concentration of half-maximal effect. The essentials:
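Rat GH3 pituitary tumor cells stably expressing two TR response elements driving luciferase were plated, rested 4 h, then dosed with library compounds and T3 (1 nM final). After 23.5 h at 37 °C, CellTiter-Fluor was added for 30 min and fluorescence recorded.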

The target in experiment [8] is Estrogen receptor (Homo sapiens) (UniProt P03372). The experiment can be described thus: qHTS assay to identify small molecule antagonists of the estrogen receptor alpha (ER-alpha) signaling pathway (AID 743069; active = well fitted curve in the direction sought with a large enough effect in the signal ratio in the repeat runs, not every such curve was filed as active; inconclusive = weak or mixed curves, or effect the other way; inactive = no such curve, though single readings can be large or run the other way; the % refers to the signal ratio). The essentials:
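Screening used a UAS-driven beta-lactamase reporter integrated into HEK293 cells expressing ER-alpha, stimulated with 17beta-estradiol alongside test compounds over 18 hr at 37C; signal came from LiveBLAzer B/G FRET fluorescence.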

Experiment [9] can be described thus: qHTS assay to identify small molecule antagonists of the estrogen receptor alpha (ER-alpha) signaling pathway - cell viability counter screen (AID 743074; calls by dose curve; note: nearly all actives have a fitted effect of over 45% in size; note: potency is the fitted concentration of half-maximal effect).
For experiment [10], the target named is Estrogen receptor (Homo sapiens) (UniProt P03372). The experiment can be described thus: qHTS assay to identify small molecule agonists of the estrogen receptor alpha (ER-alpha) signaling pathway (AID 743075; calls by dose curve; note: potency is the fitted concentration of half-maximal effect).
Chain of Estrogen receptor (Homo sapiens) (P03372 whole entry, looked up): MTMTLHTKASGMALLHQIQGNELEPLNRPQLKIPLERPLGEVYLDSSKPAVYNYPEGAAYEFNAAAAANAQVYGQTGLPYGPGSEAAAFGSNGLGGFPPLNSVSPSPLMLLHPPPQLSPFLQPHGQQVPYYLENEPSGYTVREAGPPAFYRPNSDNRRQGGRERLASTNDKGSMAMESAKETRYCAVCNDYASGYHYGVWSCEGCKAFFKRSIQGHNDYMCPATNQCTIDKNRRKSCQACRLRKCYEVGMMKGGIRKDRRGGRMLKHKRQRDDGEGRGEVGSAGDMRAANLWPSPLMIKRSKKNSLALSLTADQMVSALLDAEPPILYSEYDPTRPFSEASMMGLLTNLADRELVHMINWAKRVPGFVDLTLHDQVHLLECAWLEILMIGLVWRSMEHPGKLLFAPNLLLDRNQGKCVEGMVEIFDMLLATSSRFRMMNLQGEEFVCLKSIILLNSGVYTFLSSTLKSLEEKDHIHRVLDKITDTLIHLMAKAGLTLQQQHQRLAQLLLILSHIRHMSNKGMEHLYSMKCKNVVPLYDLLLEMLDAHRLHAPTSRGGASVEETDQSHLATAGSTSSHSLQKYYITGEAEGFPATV
Experiment [11] shares this target. The experiment can be described thus: qHTS assay to identify small molecule agonists of the estrogen receptor alpha (ER-alpha) signaling pathway using the BG1 cell line (AID 743079). Note: nearly all actives have a fitted effect of over 20% in size.
Experiment [12] can be described thus: qHTS assay to identify small molecule antagonists of the estrogen receptor alpha (ER-alpha) signaling pathway using the BG1 cell line (AID 743080; calls by dose curve;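 note: BG1 cells stimulated with 17beta-estradiol alongside compound; nearly all actives have a fitted effect of over 25% in size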; note: potency is the fitted concentration of half-maximal effect). The essentials:
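Endogenous full-length ER-alpha in BG1-Luc-4E2 cells drives a stably integrated 4×ERE luciferase gene; compounds were tested against 17beta-estradiol over 21.5 h, with luminescence and multiplexed viability fluorescence recorded.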

A short description of experiment [13]: qHTS assay to identify small molecule antagonists of the estrogen receptor alpha (ER-alpha) signaling pathway using the BG1 cell line - cell viability counter screen (AID 743081).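 Note: compound given together with 17beta-estradiol as the ER stimulus; series mostly up to about 70 µM; nearly all actives have a fitted effect of over 45% in size.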
The next experiment deals with Aromatase (Homo sapiens) (UniProt P11511). Nature of the experiment: qHTS assay to identify aromatase inhibitors (AID 743083). Note: nearly all actives have a fitted effect of over 55% in size. Note: potency is the fitted concentration of half-maximal effect.
Chain of Aromatase (Homo sapiens) (P11511 whole entry, looked up): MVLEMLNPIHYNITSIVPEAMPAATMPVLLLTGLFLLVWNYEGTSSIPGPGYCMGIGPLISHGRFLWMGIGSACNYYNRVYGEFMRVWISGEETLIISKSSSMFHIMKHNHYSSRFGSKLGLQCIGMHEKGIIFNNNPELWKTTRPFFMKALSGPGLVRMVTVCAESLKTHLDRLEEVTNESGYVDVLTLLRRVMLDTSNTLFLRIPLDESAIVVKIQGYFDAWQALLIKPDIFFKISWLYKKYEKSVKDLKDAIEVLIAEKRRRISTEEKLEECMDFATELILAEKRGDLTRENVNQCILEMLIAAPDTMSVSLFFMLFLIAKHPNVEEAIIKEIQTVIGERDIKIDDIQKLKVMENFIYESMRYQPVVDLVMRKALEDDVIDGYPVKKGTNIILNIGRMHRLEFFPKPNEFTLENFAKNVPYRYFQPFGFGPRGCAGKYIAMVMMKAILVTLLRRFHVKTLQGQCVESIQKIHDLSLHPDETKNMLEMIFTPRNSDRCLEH
Experiment [14] in a line: qHTS assay to identify small molecule antagonists of the thyroid receptor (TR) signaling pathway (AID 743065). Note: nearly all actives have a fitted effect of over 55% in size. Note: potency is the fitted concentration of half-maximal effect. The essentials: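 GH3.TRE-Luc rat pituitary cells carrying two TR response elements driving luciferase were plated for 4 h, given compound plus 1 nM T3 (final), and incubated 23.5 h at 37 C. ONE-Glo luminescence measured reporter inhibition; CellTiter-Fluor fluorescence tracked cytotoxicity.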

Experiment [15] relates to thyroid hormone receptor (rat, GH3 cells). The experiment can be described thus: qHTS assay to identify small molecule agonists of the thyroid receptor (TR) signaling pathway (AID 743066; calls by dose curve).

For `C=CC(C)=O`, the Potency result in [1], in [2], in [3], in [4], in [5] and in experiment [6] was “inactive” in each case. Besides, the Potency entry in experiment [7], in experiment [8], in experiment [9], in experiment [10], in experiment [11] and in [12] was “inactive” each time. Further, the Potency entry (in experiment [13]; with Aromatase (Homo sapiens)) was “inactive” each time.

Take `CCOP(=S)(OCC)SCn1nnc2ccccc2c1=O`: the Potency entry in experiment [1] and in [15] was “inactive” in each case. The Potency was 7.7 µM (active) in experiment [2]; 7.7 µM (active) in [3]; 9.69 µM (active) in experiment [4]; 24.5 µM (active) in [5]; 61.1 µM (active) in experiment [6]; 61.1 µM (active) in experiment [14]. In addition, the Potency is 49 µM (active) in experiment [9], 19.5 µM [inconclusive] (active) in experiment [10] and 34.4 µM (active) with Aromatase (Homo sapiens).

For the compound `O=C(O)C(F)(F)C(F)(F)C(F)(F)C(F)(F)C(F)(F)C(F)(F)C(F)(F)C(F)(F)C(F)(F)C(F)(F)F`, the Potency entry in experiment [1], in [2], in experiment [3], in experiment [4], in experiment [5] and in experiment [6] was “inactive” in each case. Further, the Potency entry (in experiment [7]; in experiment [14]; in experiment [15]; in experiment [13]; with Aromatase (Homo sapiens)) was “inactive” throughout.

On to `O=[N+]([O-])c1cc(C(F)(F)F)cc([N+](=O)[O-])c1Cl`, for which the Potency entry in experiment [1], in [2], in experiment [3], in experiment [4], in experiment [5] and in experiment [14] was “inactive” in each case. Further, the Potency entry (in experiment [15]; in experiment [9]; in experiment [10]; in experiment [12]; in the experiment with Aromatase (Homo sapiens)) was “inactive” throughout. Besides, the Potency in [7] was 61.4 µM (active).

In the case of `N#Cc1ccc(Cl)cc1`, the Potency result in experiment [1], in [2], in experiment [3], in experiment [4], in experiment [5] and in experiment [6] was “inactive” throughout. Further, the Potency entry in experiment [7], in [8], in experiment [10], in [11], in experiment [12] and in [13] was “inactive” each time. The Potency entry in the experiment with Aromatase (Homo sapiens) was “inactive”.

In the case of `C=CC(=O)OC`, the Potency result in [1], in [2], in experiment [3], in experiment [4], in experiment [5] and in experiment [7] was “inactive” each time. The Potency result (in experiment [14]; in experiment [15]; in [9]; in experiment [13]; with Aromatase (Homo sapiens)) was “inactive” in each case.

Take `CCOP(=O)(OCC)SCCSCC`: the Potency result in experiment [1], in experiment [2], in experiment [3], in experiment [4], in experiment [5] and in [6] was “inactive” throughout. In addition, the Potency result in [14], in experiment [15], in experiment [8], in experiment [9], in experiment [10] and in [12] was “inactive” throughout. Moreover, the Potency entry (in experiment [13]; with Aromatase (Homo sapiens)) was “inactive” each time.

Turning to `Oc1ccc(Cl)c(Cl)c1Cl`, the Potency entry in experiment [1], in experiment [2], in experiment [3], in experiment [4], in [7] and in experiment [14] was “inactive” throughout. For the same compound, the Potency entry (in experiment [15]; in [9]; in experiment [13]; with Aromatase (Homo sapiens)) was “inactive” throughout.

Consider `CC(O)(CS(=O)(=O)c1ccc(F)cc1)C(=O)Nc1ccc(C#N)c(C(F)(F)F)c1` (stereo not drawn), for which the Potency result in [1], in experiment [5], in experiment [7], in experiment [15], in [9] and in [10] was “inactive” throughout. In addition, the Potency entry (in experiment [11]; in experiment [13]; in the experiment with Aromatase (Homo sapiens)) was “inactive” in each case. Besides, the Potency in experiment [2] is 26.6 µM (active); in experiment [3], 10.6 µM (active) and 28.3 µM (active); in [4], 23.7 µM (active) and 28.3 µM (active); in [12], 29.8 µM (active).

For `CNP(=O)(OC)Oc1ccc(C(C)(C)C)cc1Cl` (stereo not drawn), the Potency entry in [1], in [6], in experiment [7], in experiment [14], in experiment [15] and in experiment [9] was “inactive” each time. Moreover, the Potency entry (in experiment [10]; in experiment [11]; in experiment [12]; in [13]; with Aromatase (Homo sapiens)) was “inactive” throughout. For the same compound, the results for the Potency in experiment [2], in experiment [3] and in [4] were 13.7 µM (active), 19.3 µM (active) and 21.7 µM (active), respectively.

Take `CCCC(=O)Cl`: the Potency result in experiment [1], in experiment [2], in experiment [4], in experiment [5], in experiment [6] and in experiment [7] was “inactive” in each case. For the same compound, the Potency result in experiment [14], in experiment [15], in [8], in experiment [9], in experiment [10] and in experiment [11] was “inactive” each time. The Potency entry (in experiment [12]; in [13]; with Aromatase (Homo sapiens)) was “inactive” each time.

Turning to `COc1cc(CC(C)N)cc2c1OCO2` (stereo not drawn), the Potency result in experiment [1], in experiment [2], in experiment [3], in experiment [4], in experiment [5] and in experiment [15] was “inactive” each time. Also, the Potency entry (in experiment [10]; in [11]; in experiment [12]; with Aromatase (Homo sapiens)) was “inactive” in each case.
